In the supplement of paper PMC10849652:
About 7,900 targets were measured; listed, in parts, are those with a hit and a random draw of the rest. About 0.6% of all pairs of compound and target were hits. Unmarked numbers belong to inactive results.

How the values were obtained:
Test in all cases: log2 fold change, soluble protein after heating vs DMSO (PISA); higher = thermal stabilisation; K562 cells, 10 uM, 30 min; active = over 0.2 and 3.5 SD of the protein, either way, in both replicates (recomputed)
[1] = compound: NC(=O)Nc1cc(-c2cccc(F)c2)sc1C(=O)N[C@H]1CCCNC1
In short: (§1)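 Quantification of soluble protein used TMTpro 16plex LC-MS/MS, with channel sums equalised. Samples were the supernatant after 21,000xg for 90 min of pooled aliquots from K562 cells (2×10^6 cells/mL) treated with 10 μM compound for 30 min, heated for 3 min over 48°C-58°C, and extracted in PBS with 0.5% NP-40 at 4°C. Values, from duplicates, describe thermal stability against control samples on a log2 fold-change scale.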

[2] = compound: NC(=O)c1cnc(N[C@@H]2CCCC[C@@H]2N)nc1Nc1cccc(-n2nccn2)c1
In short: as §1

[3] = compound: NC1(c2ccc(-c3nc4ccn5c(=O)[nH]nc5c4cc3-c3ccccc3)cc2)CCC1
In short: as §1

[4] = compound: NCC(=O)Nc1ccc(-n2nc(C(F)(F)F)cc2-c2ccc3c(ccc4ccccc43)c2)cc1
In short: as §1

entinostat = compound: Nc1ccccc1NC(=O)c1ccc(CNC(=O)OCc2cccnc2)cc1 [entinostat]
In short: as §1

vorinostat = compound: O=C(CCCCCCC(=O)Nc1ccccc1)NO [vorinostat]
In short: as §1

citarinostat = compound: O=C(CCCCCCNC(=O)c1cnc(N(c2ccccc2)c2ccccc2Cl)nc1)NO [citarinostat]
In short: as §1

silmitasertib = compound: O=C(O)c1ccc2c(c1)nc(Nc1cccc(Cl)c1)c1ccncc12 [silmitasertib]
In short: as §1

[5] = compound: O=C1NC(=O)C(c2cnc3ccccn23)=C1c1cn2c3c(cc(F)cc13)CN(C(=O)N1CCCCC1)CC2
In short: as §1

[6] = compound: c1cc(OCCN2CCCCC2)cc(-c2n[nH]c3ccc(-c4nnc[nH]4)cc23)c1
In short: as §1

entospletinib = compound: c1cn2cc(-c3ccc4cn[nH]c4c3)nc(Nc3ccc(N4CCOCC4)cc3)c2n1 [entospletinib]
In short: as §1

Sequence of UniProt Q9UEY8 (Q9UEY8 whole entry, looked up): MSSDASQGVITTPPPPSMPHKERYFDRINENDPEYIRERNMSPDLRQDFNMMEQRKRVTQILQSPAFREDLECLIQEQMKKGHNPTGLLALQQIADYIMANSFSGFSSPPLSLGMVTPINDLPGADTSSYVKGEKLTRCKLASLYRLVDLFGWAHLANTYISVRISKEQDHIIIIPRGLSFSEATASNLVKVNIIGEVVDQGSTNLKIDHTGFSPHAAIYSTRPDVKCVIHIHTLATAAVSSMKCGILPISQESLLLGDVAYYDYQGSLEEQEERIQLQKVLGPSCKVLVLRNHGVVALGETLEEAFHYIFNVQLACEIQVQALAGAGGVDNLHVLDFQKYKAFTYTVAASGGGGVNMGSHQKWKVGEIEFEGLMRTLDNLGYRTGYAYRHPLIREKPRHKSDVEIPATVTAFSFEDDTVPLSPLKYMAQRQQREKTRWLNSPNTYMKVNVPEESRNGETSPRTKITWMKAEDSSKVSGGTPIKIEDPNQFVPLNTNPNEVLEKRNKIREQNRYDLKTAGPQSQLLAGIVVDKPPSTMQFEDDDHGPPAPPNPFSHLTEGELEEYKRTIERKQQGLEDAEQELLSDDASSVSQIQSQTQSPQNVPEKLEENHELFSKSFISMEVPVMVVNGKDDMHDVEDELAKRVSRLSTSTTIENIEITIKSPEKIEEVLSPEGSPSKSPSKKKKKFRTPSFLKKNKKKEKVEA
Sequence of UniProt O43865 (O43865 whole entry, looked up): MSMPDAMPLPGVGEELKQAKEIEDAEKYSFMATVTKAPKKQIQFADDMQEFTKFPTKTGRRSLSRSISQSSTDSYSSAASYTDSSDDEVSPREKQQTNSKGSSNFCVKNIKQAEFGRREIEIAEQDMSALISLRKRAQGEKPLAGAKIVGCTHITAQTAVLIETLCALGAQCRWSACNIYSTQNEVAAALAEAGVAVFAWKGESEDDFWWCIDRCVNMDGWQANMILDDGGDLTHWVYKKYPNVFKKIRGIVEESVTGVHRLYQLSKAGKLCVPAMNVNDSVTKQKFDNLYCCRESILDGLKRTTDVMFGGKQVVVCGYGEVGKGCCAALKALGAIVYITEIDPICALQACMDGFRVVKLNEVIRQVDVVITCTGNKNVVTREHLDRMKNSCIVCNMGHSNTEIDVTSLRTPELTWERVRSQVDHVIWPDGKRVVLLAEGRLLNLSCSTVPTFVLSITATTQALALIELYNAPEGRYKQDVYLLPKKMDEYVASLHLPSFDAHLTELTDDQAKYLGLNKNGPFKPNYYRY
Sequence of UniProt P18085 (P18085 whole entry, looked up): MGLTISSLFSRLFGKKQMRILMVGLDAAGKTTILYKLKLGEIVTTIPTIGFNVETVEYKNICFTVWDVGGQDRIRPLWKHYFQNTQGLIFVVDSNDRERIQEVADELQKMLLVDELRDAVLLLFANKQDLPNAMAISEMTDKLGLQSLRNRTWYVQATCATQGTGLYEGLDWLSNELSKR
Sequence of UniProt Q9UQB8 (Q9UQB8 whole entry, looked up): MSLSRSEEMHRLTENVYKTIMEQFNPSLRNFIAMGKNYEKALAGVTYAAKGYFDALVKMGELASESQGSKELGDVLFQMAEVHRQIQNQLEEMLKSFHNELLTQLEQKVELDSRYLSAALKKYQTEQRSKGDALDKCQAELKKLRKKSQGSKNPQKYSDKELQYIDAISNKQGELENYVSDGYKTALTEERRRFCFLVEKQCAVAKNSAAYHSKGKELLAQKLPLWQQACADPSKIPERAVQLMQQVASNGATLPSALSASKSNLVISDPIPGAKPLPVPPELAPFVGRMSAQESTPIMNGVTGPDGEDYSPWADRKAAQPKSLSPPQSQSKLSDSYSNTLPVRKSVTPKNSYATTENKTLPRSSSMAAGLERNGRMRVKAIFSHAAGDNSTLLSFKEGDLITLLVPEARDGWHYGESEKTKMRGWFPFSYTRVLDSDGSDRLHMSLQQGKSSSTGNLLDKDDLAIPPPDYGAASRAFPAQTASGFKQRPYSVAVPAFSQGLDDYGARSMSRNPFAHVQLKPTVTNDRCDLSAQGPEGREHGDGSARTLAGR
Sequence of UniProt Q9UHQ4 (Q9UHQ4 whole entry, looked up): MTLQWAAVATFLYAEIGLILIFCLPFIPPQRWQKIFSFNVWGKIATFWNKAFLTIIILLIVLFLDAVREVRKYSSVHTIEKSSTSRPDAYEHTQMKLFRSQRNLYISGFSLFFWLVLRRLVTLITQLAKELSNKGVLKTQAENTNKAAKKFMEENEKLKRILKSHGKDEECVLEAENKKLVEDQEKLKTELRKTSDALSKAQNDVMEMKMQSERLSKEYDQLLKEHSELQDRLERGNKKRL
Sequence of UniProt Q14137 (Q14137 whole entry, looked up): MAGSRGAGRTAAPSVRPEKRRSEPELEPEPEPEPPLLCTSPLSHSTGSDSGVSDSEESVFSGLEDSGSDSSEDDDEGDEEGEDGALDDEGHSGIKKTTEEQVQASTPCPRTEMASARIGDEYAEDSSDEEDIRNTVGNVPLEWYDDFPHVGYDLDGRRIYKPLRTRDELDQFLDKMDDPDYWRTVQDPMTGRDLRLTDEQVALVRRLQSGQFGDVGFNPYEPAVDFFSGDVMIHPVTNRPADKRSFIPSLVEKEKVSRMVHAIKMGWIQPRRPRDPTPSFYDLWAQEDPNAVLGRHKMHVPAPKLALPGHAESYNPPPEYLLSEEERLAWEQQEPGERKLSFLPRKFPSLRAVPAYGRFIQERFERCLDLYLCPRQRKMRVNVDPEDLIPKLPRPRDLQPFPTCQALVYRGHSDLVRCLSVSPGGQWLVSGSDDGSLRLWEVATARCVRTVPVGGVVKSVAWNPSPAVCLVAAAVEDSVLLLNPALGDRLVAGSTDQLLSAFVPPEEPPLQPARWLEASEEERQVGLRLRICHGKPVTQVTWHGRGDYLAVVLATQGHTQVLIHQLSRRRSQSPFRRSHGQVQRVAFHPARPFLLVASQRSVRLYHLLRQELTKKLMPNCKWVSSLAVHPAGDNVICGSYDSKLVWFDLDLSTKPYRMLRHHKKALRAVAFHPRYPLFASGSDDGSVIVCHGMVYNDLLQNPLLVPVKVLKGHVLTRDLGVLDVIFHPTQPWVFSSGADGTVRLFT
Sequence of UniProt Q9UII2 (Q9UII2 whole entry, looked up): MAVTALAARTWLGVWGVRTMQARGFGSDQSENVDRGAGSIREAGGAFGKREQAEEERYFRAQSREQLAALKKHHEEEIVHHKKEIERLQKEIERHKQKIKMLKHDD
Sequence of UniProt Q9BRQ8 (Q9BRQ8 whole entry, looked up): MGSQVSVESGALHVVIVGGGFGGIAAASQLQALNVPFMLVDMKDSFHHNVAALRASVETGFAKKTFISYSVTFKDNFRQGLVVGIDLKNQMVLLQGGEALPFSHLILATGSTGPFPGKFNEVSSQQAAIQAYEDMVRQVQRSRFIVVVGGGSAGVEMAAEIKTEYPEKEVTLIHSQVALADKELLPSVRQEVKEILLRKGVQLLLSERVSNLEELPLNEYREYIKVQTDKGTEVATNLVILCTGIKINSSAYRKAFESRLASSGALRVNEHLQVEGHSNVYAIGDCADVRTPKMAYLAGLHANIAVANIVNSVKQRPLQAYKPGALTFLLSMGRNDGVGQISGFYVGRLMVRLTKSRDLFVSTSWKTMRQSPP
Sequence of UniProt P55957 (P55957 whole entry, looked up): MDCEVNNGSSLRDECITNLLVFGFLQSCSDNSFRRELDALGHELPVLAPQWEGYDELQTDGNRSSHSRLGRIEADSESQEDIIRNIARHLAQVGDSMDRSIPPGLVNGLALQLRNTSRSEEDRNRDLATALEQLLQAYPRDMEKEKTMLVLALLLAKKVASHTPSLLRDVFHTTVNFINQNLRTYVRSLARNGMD
Sequence of UniProt Q9H8Y5 (Q9H8Y5 whole entry, looked up): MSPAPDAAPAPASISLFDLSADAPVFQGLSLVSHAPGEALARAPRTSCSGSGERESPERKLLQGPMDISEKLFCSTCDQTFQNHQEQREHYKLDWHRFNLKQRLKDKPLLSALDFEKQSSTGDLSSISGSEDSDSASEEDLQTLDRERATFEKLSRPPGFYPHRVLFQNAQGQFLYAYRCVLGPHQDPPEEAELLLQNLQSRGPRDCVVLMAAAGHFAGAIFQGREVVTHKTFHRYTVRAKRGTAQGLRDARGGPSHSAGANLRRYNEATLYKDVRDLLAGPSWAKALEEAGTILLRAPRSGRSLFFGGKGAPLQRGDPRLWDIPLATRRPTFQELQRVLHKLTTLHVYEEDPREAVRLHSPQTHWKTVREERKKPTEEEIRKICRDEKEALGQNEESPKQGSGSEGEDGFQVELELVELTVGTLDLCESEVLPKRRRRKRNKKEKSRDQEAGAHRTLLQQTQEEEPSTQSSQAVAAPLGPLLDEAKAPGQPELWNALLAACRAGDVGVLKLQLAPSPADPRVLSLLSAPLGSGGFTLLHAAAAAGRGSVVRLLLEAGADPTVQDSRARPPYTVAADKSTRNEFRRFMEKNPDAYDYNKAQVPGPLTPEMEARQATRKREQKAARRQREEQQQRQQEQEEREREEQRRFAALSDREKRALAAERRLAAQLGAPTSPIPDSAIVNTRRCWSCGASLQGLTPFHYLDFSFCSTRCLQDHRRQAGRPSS
Sequence of UniProt Q8N6H7 (Q8N6H7 whole entry, looked up): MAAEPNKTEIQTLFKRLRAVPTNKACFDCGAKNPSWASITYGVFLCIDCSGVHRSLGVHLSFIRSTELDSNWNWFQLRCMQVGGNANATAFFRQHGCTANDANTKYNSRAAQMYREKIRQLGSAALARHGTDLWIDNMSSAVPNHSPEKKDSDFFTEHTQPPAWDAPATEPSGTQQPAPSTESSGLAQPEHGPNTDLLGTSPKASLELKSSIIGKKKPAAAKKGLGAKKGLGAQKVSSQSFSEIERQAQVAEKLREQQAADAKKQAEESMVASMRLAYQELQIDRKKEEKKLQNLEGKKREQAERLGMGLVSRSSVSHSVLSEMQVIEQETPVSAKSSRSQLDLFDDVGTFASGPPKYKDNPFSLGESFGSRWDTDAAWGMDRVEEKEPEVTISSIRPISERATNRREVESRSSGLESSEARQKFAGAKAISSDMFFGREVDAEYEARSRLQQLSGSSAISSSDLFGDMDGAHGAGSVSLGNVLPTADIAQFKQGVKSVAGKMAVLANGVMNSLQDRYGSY

Row | Target | log2 fold change [1] | log2 fold change [2] | log2 fold change [3] | log2 fold change [4] | log2 fold change (entinostat) | log2 fold change (vorinostat) | log2 fold change (citarinostat) | log2 fold change (silmitasertib) | log2 fold change [5] | log2 fold change [6] | log2 fold change (entospletinib)
1 | ACSL3 (UniProt O95573) | 0.009 | -0.041 | -0.095 | -0.042 | 0.047 | 0.049 | 0.047 | 0.074 | -0.045 | 0.028 | -0.06
2 | AHCYL1 (UniProt O43865) | 0.183 | 0.106 | 0.003 | 0.046 | -0.109 | 0.116 | -0.017 | 0.188 | -0.002 | 0.253 | 0.072
3 | ARF4 (UniProt P18085) | -0.011 | 0.025 | -0.082 | -0.06 | -0.002 | -0.024 | 0.041 | -0.017 | -0.069 | -0.004 | -0.088
4 | ANKZF1 (UniProt Q9H8Y5) | -0.008 | 0.026 | 0.072 | -0.001 | 0.03 | 0.054 | -0.006 | -0.051 | 0.215 | -0.065 | 0.006
5 | BZW1 isoform 3 (UniProt Q7L1Q6) | 0.071 | -0.054 | -0.246 | -0.093 | 0.165 | 0.209 | 0.075 | 0.02 | 0.019 | -0.081 | 0.03
6 | AIFM2 (UniProt Q9BRQ8) | 0.016 | -0.019 | 0.034 | -0.02 | -0.01 | -0.053 | 0.046 | 0.03 | 0.047 | -0.034 | 0.01
7 | ACO2 (UniProt Q99798) | 0.017 | -0.04 | -0.142 | -0.012 | 0.039 | 0.023 | 0.057 | 0.001 | -0.058 | -0.042 | -0.008
8 | AGPAT5 (UniProt Q9NUQ2) | -0.044 | 0.016 | -0.029 | -0.047 | -0.027 | -0.002 | 0.045 | -0.001 | -0.076 | -0.027 | 0.114
9 | BAIAP2 (UniProt Q9UQB8) | -0.229 (active) | -0.083 | -0.086 | -0.014 | 0.019 | 0.082 | 0.031 | -0.016 | 0.04 | -0.034 | -0.012
10 | ATP1A1 (UniProt P05023) | -0.055 | 0.093 | 0.116 | 0.07 | -0.04 | 0.03 | -0.003 | -0.062 | -0.077 | 0.003 | 0.002
11 | ALKBH4 (UniProt Q9NXW9) | -0.009 | -0.051 | -0.427 (active) | 0.097 | -0.058 | -0.031 | 0.079 | 0.165 | 0 | -0.014 | -0.029
12 | ARAF (UniProt P10398) | -0.059 | 0.196 | -0.119 | 0.011 | 0.062 | 0.055 | 0.098 | 0.048 | 0.017 | -0.096 | -0.003
13 | ADD3 (UniProt Q9UEY8) | 0.03 | -0.014 | 0.047 | -0.001 | -0.051 | -0.01 | -0.015 | 0.001 | -0.037 | -0.024 | 0.046
14 | ANXA5 (UniProt P08758) | -0.021 | -0.044 | -0.139 | -0.031 | 0.055 | 0.027 | 0.115 | 0 | -0.045 | -0.008 | 0.016
15 | ACACB (UniProt O00763) | -0.02 | -0.043 | -0.047 | 0.084 | 0.076 | 0.082 | 0.131 | 0.119 | 0.222 | -0.01 | -0.077
16 | AP2A1 (UniProt O95782) | -0.38 (active) | 0.061 | 0.041 | 0.026 | -0.002 | 0.038 | 0.005 | 0.047 | -0.275 (active) | -0.227 (active) | 0.017
17 | BYSL (UniProt Q13895) | -0.012 | 0.053 | -0.052 | 0.062 | 0.046 | 0.058 | -0.007 | 0.085 | 0.068 | 0.001 | -0.065
18 | BID isoform 2 (UniProt P55957) | 0.032 | 0.019 | -0.037 | 0.052 | -0.018 | -0.039 | 0.006 | -0.008 | 0.042 | 0.005 | 0.025
19 | ACSF3 (UniProt Q4G176) | -0.016 | -0.073 | -0.098 | -0.184 | 0.069 | 0.007 | 0.197 | 0.109 | 0.035 | -0.107 | -0.059
20 | ALDH1B1 (UniProt P30837) | 0 | -0.039 | -0.065 | -0.054 | -0.019 | 0.281 (active) | 0.051 | -0.037 | -0.015 | 0.058 | -0.018
21 | AP2B1 isoform 2 (UniProt P63010) | -0.225 (active) | 0.01 | 0.037 | 0.002 | 0 | 0.01 | 0.019 | 0.02 | -0.202 | -0.182 | 0.032
22 | AKR1C3 (UniProt P42330) | 0.119 | 0.064 | 0.235 | -0.032 | 0.106 | -0.058 | 0.049 | 0.126 | 0.211 | 0.154 | -0.011
23 | ARFGAP2 (UniProt Q8N6H7) | -0.007 | -0.097 | -0.08 | -0.014 | 0.037 | -0.017 | 0.015 | 0.017 | -0.016 | -0.035 | 0.007
24 | BCAP29 isoform 2 (UniProt Q9UHQ4) | 0.001 | 0.049 | 0.034 | -0.094 | -0.014 | -0.064 | -0.015 | 0.031 | -0.043 | -0.036 | -0.005
25 | ATP5IF1 (UniProt Q9UII2) | -0.039 | -0.01 | -0.02 | 0.086 | -0.021 | -0.07 | -0.124 | -0.044 | -0.092 | 0.092 | 0.057
26 | BCL9L (UniProt Q86UU0) | 0.037 | -0.009 | 0.03 | 0.021 | -0.002 | 0.012 | 0.017 | -0.038 | -0.045 | 0.241 (active) | -0.027
27 | BOP1 (UniProt Q14137) | 0.002 | -0.027 | 0.04 | -0.018 | -0.004 | 0.107 | 0.035 | 0.038 | -0.351 (active) | -0.073 | -0.063
